According to PubChem BioAssay (EPA / NIEHS):
Calls of active or inactive are those of the source. How the source made its calls: active means hit-call score of the fitted dose curve at least 0.9, where 1 is the maximum; inactive means score below 0.9.

Experiment: ATG_TA_CIS: Attagene CIS-FACTORIAL HepG2 Assay for human TA Basal Promoter (AID 2282964)
Details: HepG2 Attagene CIS-factorial TA basal promoter reporter; actives raise or lower the signal
Experimental: ATG_CIS is a cell-based, multiplexed-readout assay that uses HepG2, a human liver cell line, with measurements taken at 24 hours after chemical dosing in a 24-well plate.ATG_TA_CIS is one of 52 assay component(s) measured or calculated from the ATG_CIS assay. It is designed to make measurements of mRNA induction, a form of inducible reporter, as detected with fluorescence intensity signals by Reverse transcription polymerase chain reaction (RT-PCR) and Capillary electrophoresis technology.Data from the assay component ATG_TA_CIS was analyzed into 1 assay endpoint. This assay endpoint, ATG_TA_CIS, was analyzed with bidirectional fitting relative to DMSO as the negative control and baseline of activity. Using a type of inducible reporter, measures of mRNA for gain or loss-of-signal activity can be used to understand the background control at the transcription factor-level as they relate to the gene . Furthermore, this assay endpoint can be referred to as a secondary readout, because this assay has produced multiple assay endpoints where this one serves a background control function. To generalize the intended target to other relatable targets, this assay endpoint is annotated to the background measurement intended target family, where the subfamily is internal marker.
Human liver HepG2 cells are transiently transfected with multiple reporter transcription units (MRTUs) in 6-well plates using FuGene 6 reagent (Roche; 3 ml FuGene/1 mg DNA). The MRTU constructs are regulated by a cis-regulating element (promoter). […] A major difference between the CIS and TRANS system is that in CIS activities of endogenous TFs are measured, whereas the TRANS assay evaluates changes in activities of exogenous, chimeric NR-Gal4 proteins. […] At the end of 24 hour incubation, total RNA was isolated using TriZol reagent (Invitrogen). The isolated RNA is then reverse-transcribed using oligo(dT) primer and Mo-MLV reverse transcriptase (Invitrogen) with DNAse I (Ambion) treatment for 30 min. The one-tenth of the produced cDNA was amplified by PCR using Taq DNA polymerase (Invitrogen) and two reporter sequence-specific primers. The PCR products were fluorescently labeled by primer extension with 6-arboxyfluorescein (6-FAM) 5'-labeled reporter sequence-specific primer (2 min at 95 C, 20 s at 68 C and 10 min at 72 C) and these products were digested with 5U of HpaI (New England Biolabs) for 2h at 37 C. The fragments were purified using Qiaquick PCR columns (Qiagen), analyzed on an ABI 3130xL genetic analyzer (Applied Biosystems) with peak positions identified by using a set of X-rhodamine (ROX)-labeled MapMarker1000 molecular weight standards (BioVentures). The raw capillary electrophoresis data was processed using Attagraph software (Attagene).

outcome, inactive:
COc1cc(CCC(C)=O)ccc1O, C=C(CC(=O)O)C(=O)O, COc1ccc(COC(C)=O)cc1, COc1ccc(OC)c(N=Nc2c(O)ccc3ccccc23)c1, O=C1NC2NC(=O)NC2N1 (stereo not given), CCCCCCOC(=O)CCC, CC(=O)O[C@H]1C[C@@H]2CC[C@@]1(C)C2(C)C, CC(=O)CC(=O)Nc1ccccc1, COc1cc([C@@H]2c3cc4c(cc3[C@@H](O[C@@H]3O[C@@H]5CO[C@@H](C)O[C@H]5[C@H](O)[C@H]3O)[C@H]3COC(=O)[C@H]23)OCO4)cc(OC)c1O, N[C@@H](Cc1cc(I)c(Oc2cc(I)c(O)c(I)c2)c(I)c1)C(=O)O, COS(=O)(=O)O, CC1=NN(c2ccc(S(=O)(=O)O)cc2)C(=O)C1, C=CC(C)C#N (stereo not given), CN(C)C(=S)SC(=S)N(C)C, CCC1(C)NC(=O)NC1=O (stereo not given), O=C1OC(=O)c2c(Br)c(Br)c(Br)c(Br)c21, CCCCCCC(=O)c1ccccc1, CCCCCCCCCCCCCCCC(=O)OC/C=C(C)/C=C/C=C(C)/C=C/C1=C(C)CCCC1(C)C, C=CCN(CC=C)CC=C, C=C(C#N)C(=O)OCC, Cc1ncc[nH]1, C=CCOC(=O)CCCCCC, NCC1CCCC(CN)C1 (stereo not given), CCO/C=C1\N=C(c2ccccc2)OC1=O, CC(C)OCCO, CC(C)=CCCC(C)CCOC=O (stereo not given), CCC1CCCCC1, CCCCCCCCCCCCS(=O)(=O)Cl, C[C@H]1C[C@@H](O)CC(C)(C)C1, CC(C=O)Cc1ccc(C(C)(C)C)cc1 (stereo not given), CCCCC(CC)COC(=O)c1ccc(O)cc1 (stereo not given), CCCCC(CC)(CO)CO, CC(C)=CCCC(C)CC(=O)O (stereo not given), COC(=O)c1ccc(OC)cc1, COCCOCCOCCO, O=C1OC(=O)c2c(Cl)c(Cl)c(Cl)c(Cl)c21, C=C(C)C(=O)OCC(CC)(COC(=O)C(=C)C)COC(=O)C(=C)C, CC(O)C1CCCCC1 (stereo not given), c1ccc2[nH]cnc2c1, C=CCCC(=O)/C=C/C1C(C)=CCCC1(C)C (stereo not given)
